HP1b chromo inh = HP1-beta chromodomain-methylated histone interaction inhibition | AlphaScreen HP1-beta / biotin-H3K9me3 peptide binding | P83916 | Potency, µM (top dose mostly 114 µM), inactives show at the highest dose activity change, negative = inhibition, actives largely listed as inhibitors | actives 0.56% (n = 390,000); further: potency means the concentration at half of the fitted maximal effect; nearly all actives have a fitted effect of over 70% in size
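HP1-beta protein (50 nM final) preincubated 30 min at room temperature with biotinylated H3(1-18)K9me3 peptide (50 nM) in PBS pH 7.4, 0.01% Tween-20, then compound added for 30 min. AlphaScreen streptavidin donor/nickel chelate acceptor beads (10 ug/mL final), 30 min dark, luminescence read.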
G9a inh = blocks human histone lysine methyltransferase G9a; actives 8.8% (n = 350,000); G9a H3K9 monomethylation, AlphaScreen, 2 h; Q96KQ7; Potency, µM (top dose mostly 102 µM), for the others: at the highest dose activity, negative = inhibition, hits mostly inhibitors; further: potency means the concentration at half of the fitted maximal effect; on the % scale 0 is the no-effect control and ±100 the full control effect; nearly all actives have a fitted effect of over 75% in size
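Compounds were preincubated with 20 nM G9a for 15 min, after which biotinylated H3K9 peptide (500 nM) and SAM (20 uM) started a 2 h room-temperature reaction. Monomethylated product was quantified by antibody-based AlphaScreen chemiluminescence.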
JMJD2A Tudor inh = JMJD2A Tudor domain (human) inhibition; actives 4.4% (n = 390,000); AID 504339; Potency, µM (highest dose often 114 µM), for inactives: top-dose activity change, negative = inhibition, usual class: inhibitors; O75164; AlphaScreen JMJD2A-Tudor / H3K4me3 peptide binding; further: potency means the concentration at half of the fitted maximal effect; on the % scale 0 is the no-effect control and ±100 the full control effect; nearly all actives have a fitted effect of over 50% in size
Target sequence (O75164 whole entry, looked up, the tested form may be a part): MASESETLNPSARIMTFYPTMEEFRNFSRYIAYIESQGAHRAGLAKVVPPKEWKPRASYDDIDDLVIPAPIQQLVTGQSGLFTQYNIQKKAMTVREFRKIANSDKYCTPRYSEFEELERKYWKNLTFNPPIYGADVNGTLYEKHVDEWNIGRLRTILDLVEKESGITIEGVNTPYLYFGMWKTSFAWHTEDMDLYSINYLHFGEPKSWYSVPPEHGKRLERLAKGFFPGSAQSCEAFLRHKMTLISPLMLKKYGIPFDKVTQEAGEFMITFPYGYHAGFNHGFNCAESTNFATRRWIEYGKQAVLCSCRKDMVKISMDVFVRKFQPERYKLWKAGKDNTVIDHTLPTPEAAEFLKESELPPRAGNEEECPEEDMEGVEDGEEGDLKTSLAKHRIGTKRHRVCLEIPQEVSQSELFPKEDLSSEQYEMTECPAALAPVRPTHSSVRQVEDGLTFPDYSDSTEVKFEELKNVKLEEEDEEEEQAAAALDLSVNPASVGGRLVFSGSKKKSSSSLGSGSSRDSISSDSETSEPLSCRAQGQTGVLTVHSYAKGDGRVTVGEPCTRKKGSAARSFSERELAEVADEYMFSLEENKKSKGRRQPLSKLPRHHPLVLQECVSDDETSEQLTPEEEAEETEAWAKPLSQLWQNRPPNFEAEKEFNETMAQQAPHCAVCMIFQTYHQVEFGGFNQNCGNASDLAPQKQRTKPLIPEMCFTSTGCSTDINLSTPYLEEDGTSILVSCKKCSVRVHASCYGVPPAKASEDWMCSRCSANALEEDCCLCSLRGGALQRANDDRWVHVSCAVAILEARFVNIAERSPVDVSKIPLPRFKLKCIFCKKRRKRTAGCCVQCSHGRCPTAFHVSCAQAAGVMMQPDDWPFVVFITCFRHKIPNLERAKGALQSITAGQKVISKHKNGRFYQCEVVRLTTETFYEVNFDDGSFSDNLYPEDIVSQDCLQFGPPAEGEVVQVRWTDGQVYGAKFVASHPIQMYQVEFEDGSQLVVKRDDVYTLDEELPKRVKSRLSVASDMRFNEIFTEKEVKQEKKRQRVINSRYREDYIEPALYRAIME
BAZ2B block = inhibitors of human BAZ2B bromodomain | AlphaScreen BAZ2B-H3K14Ac peptide displacement | Potency, µM (top dose mostly 114 µM), without a hit: at the highest dose activity change, negative = inhibition, most hits filed as inhibitors | actives 4.4% (n = 360,000); further: potency means the concentration at half of the fitted maximal effect; on the % scale 0 is the no-effect control and ±100 the full control effect; nearly all actives have a fitted effect of over 60% in size
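BAZ2B 50 nM plus b-H3(5-23)K14Ac 50 nM, PBS pH 7.4/0.01% Tween-20, 30 min RT; compound added (max 110 uM), 30 min RT; streptavidin donor/Ni-chelate acceptor beads 10 ug/mL final, 20 min dark; AlphaScreen read.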
PI5P4K alpha inh = inhibitors of human PI5P4K alpha; P48426; max response, %; AID 652105; actives 1.2% (n = 330,000); PI5P4Kalpha enzyme, ADP-Glo luminescence, 60 min; active compounds read low; active means max response of -50% or lower; inconclusive means between -30% and -50%; inactive means -30% or higher; further: value at the top dose of about 77 µM; on the % scale 0 is the no-effect control and ±100 the full control effect
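Quantitative HTS of the MLSMR library against PI5P4Kalpha with substrate. ATP added last at 5 microM final; room temperature, 60 minutes. Remaining ATP depleted, ADP converted and read as luminescence.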
L3MBTL1 block = L3MBTL1 (human) inhibition. Potency, µM (series often up to 57.1 µM), for inactives: at the top dose activity, negative = inhibition, most hits filed as inhibitors. AID 485360. actives 0.66% (n = 230,000). AlphaScreen L3MBTL1–H3K9me1 peptide binding; further: potency means the concentration at half of the fitted maximal effect; on the % scale 0 is the no-effect control and ±100 the full control effect; nearly all actives have a fitted effect of over 60% in size
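First, the protein-peptide complex forms for 30 min at room temperature (L3MBTL1 50 nM, biotinylated H3K9me1 peptide 75 nM). Next, compounds are pin-transferred and incubated 30 min. Finally, AlphaScreen beads are added and read after 30 min.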
The depositor's hits bear a star; ? = inconclusive; / = no result shown; ! = not confirmed by another sample; [ ] = remark or other dose. Hits are enriched below; roughly 11% of the tested compounds scored in any of these assays. Unless noted, the call rests on the fitted dose curve; in most records, active means well fitted inhibition curve with a large enough effect; inconclusive means small, poorly fitted or top-dose-only effect; inactive means no such curve, though single readings can be large or run the other way.

SMILES	HP1b chromo inh	G9a inh	JMJD2A Tudor inh	BAZ2B block	PI5P4K alpha inh	L3MBTL1 block
COc1ccc(CN2C(=O)NC(=O)/C(=C/c3ccc(OC)c(OC)c3OC)C2=O)cc1	16.2%	/	9.3%	-16.0%	-16.8	38.8%
CCC(C)N1C(=O)/C(=C/c2ccc3c(c2)CCN3CCCCl)C(=O)NC1=S (stereo unspecified)	?	12.6µM*	50.1µM*	50.1µM*	-66.8*	?
N[C@@H](Cn1ccc(=O)[nH]c1=O)C(=O)O	/	1.5µM*	/	/	/	/
C[C@H](NC(=O)[C@@H](N)Cc1ccc(O)cc1)C(=O)NCC(=O)N(C)[C@@H](Cc1ccccc1)C(=O)N[C@H](CO)CCS(C)=O (stereo partly specified)	/	20.7%[59 µM]	/	/	/	/
CC1CN1P(=O)(Oc1ccccc1)N1CC1C (stereo unspecified)	26.9%	/	-5.5%	/	5.1	/
CN1C(=O)C(O)N=C(c2ccccc2)c2cc(Cl)ccc21 (stereo unspecified)	/	21.7%[59 µM]	/	/	/	/
N#Cc1cc2c(nc1SCC(=O)Nc1ccc(OC(F)(F)F)cc1)C1CCN2CC1	29.1%	-4.4%[59 µM]	-0.3%	-4.0%	/	/
COc1cc2c3cc1Oc1cc(ccc1O)C[C@@H]1c4c(cc(OC)c(O)c4Oc4ccc(cc4)C[C@H]3N(C)CC2)CCN1C	-6.2%	?	?	44.7µM*	0.4	-0.8%
COc1cc(/C=C2/C(=O)NC(=O)N(c3ccc(C)cc3)C2=O)cc(OC)c1OC	-7.5%	-4.5%[12.7 µM]	-13.5%	-4.2%	-11.2	-0.2%
CC(C)CCNC(=O)Cn1c(=O)oc2cc(S(=O)(=O)N3CCc4ccccc43)ccc21	40.6%	?	-25.5%	-4.4%	-0.9	-3.2%
Cc1ccc(-n2c(O)c(C=NCc3ccccn3)c(=O)[nH]c2=S)cc1	58.1%	/	2.7%	-12.5%	0.5	7.0%
O=C1NC(=S)N(c2ccccc2F)C(=O)/C1=C\c1cccs1	-12.2%	1.26µM*	50.1µM*	50.1µM*	-91.1*	2.4%
Cc1ccccc1-n1c(O)c(/C=N/NC(=O)c2ccncc2)c(=O)[nH]c1=O	34.8%	-0.8%	89.1µM*	?	?	-7.4%
Cn1c(=O)oc2cc(S(=O)(=O)N3CCCC(C(=O)NCc4ccccc4Cl)C3)ccc21 (stereo unspecified)	42.8%	5.5%[59 µM]	-1.7%	-1.4%	/	/
O=C1NC(=S)SC1=Cc1ccc(N(CCCl)CCCl)cc1	?	/	31.6µM*	/	-72.1*	/
CN1C(=O)NC(=O)/C(=C/c2ccc([N+](=O)[O-])s2)C1=O	?	7.08µM*	?	50.1µM*	-56.0*	/
O=C(COc1ccc(Br)cc1)N1CCN(Cc2ccncc2)CC1	?	17.8µM*	1µM*	-3.0%	8.6	-4.3%
COc1ccc2c(c1)[C@@]13CCCCC1[C@@H](C2)N(C)CC3 (stereo partly specified)	/	-37.4%[2.33 µM]	/	/	/	/
CC1CN(c2ccccc2)NC1=O (stereo unspecified)	40.3%	35.5µM*	13.1%	-22.4%	-0.3	?
CN1C(=O)N(C)C(=O)C2(Cc3cc([N+](=O)[O-])ccc3N3CCN(C(=O)c4ccccc4)CC32)C1=O (stereo unspecified)	-4.3%	11.1%	-13.7%	-5.1%	-8.0	/
Cc1ccc2scc(N3CCN(C)CC3)c(=O)c2c1	14.2%[57 µM]	39.2%[59 µM]	-26.8%	7.8%	/	/
CCOC(=O)C1CCN(/C=C2/C(=O)NC(=S)N(c3cccc(OC)c3)C2=O)CC1	35.5%	22.4µM*	-9.0%	-3.4%	-9.6	4.6%
CC[N+](C)(C)c1cccc(O)c1	35.6%	-11.8%[59 µM]	-0.7%	5.0%	-2.9	7.2%
O=c1cc(-c2ccc(O)c(O)c2)oc2cc(O)cc(O)c12	-15.3%	10µM*	44.7µM*	79.4µM*	-95.0*	/
CCCCCCCCCCCCCC(=O)O[C@@H]1[C@@H](C)[C@@]2(O)[C@@H](C=C(CO)C[C@@]3(O)C(=O)C(C)=C[C@@H]23)C2C(C)(C)[C@@]21OC(C)=O (stereo partly specified)	/	7.94µM*!	/	/	/	/
SMILES	HP1b chromo inh	G9a inh	JMJD2A Tudor inh	BAZ2B block	PI5P4K alpha inh	L3MBTL1 block
CNC(C(=O)c1ccccc1)C(OC(C)=O)c1cccc([N+](=O)[O-])c1 (stereo unspecified)	5.7%	50.1µM*	-35.1%	-23.9%	5.0	-7.0%
CCOC(=O)COc1ccc(/C=C2\C(=O)NC(=S)N(c3ccc(OC)cc3)C2=O)cc1OC	11.0%	?	35.5µM*	?	-56.4*	/
CC(=O)Nc1nnc(SCC(=O)NCCOc2ccccc2)s1	-4.5%	?	-18.3%	?	-7.4	/
O=C(Cc1ccccc1)N1CCN(Cc2cccc(Cl)c2)CC1	?	20.8%[0.501 µM]	3.16µM*	?	4.7	20.6%[2.29 µM]
Cc1cccc(OCC(=O)N2CCN(Cc3ccc4c(c3)OCO4)CC2)c1	?	10µM*	?	50.1µM*	9.0	9.3%
C[n+]1ccc(-c2ccncc2)cc1	23.6%	15.8µM*	39.8µM*	-3.7%	/	-2.2%
CN1CCC[C@@H]1c1cccnc1	/	-43.3%[59 µM]	/	/	/	/
CN1CCc2nc3sc(C#N)c(N)c3c(-c3cccs3)c2C1	4.9%	?	-28.4%	?	/	/
O=c1c2ccccc2nc(/C=C\c2ccccc2F)n1-c1ccc(O)cc1	18.1%	9.8%[59 µM]	-15.0%	-5.8%	/	/
CN1CCc2cc(O)cc3c2[C@H]1Cc1ccc(O)c(O)c1-3	?	1.68µM*	7.94µM*	/	-52.2*	/
CCCN(CC#CCOc1ccc(OC)cc1)CCC	-46.6%	8.91µM*	6.31µM*	56.2µM*	1.9	-0.3%
Oc1cc2c(cc1CN1CCN(c3ccc(F)cc3)CC1)OCO2	-9.8%	8.91µM*	?	?	-4.1	/
O=C(O)Cn1cc(/C=C2\C(=O)NC(=O)N(c3ccc(Br)cc3)C2=O)c2ccccc21	9.0%[57 µM]	56.2µM*	-9.2%	-4.0%	-26.3	/
O=C1NC(=O)N(CCC2=CCCCC2)C(=O)/C1=C/c1cccs1	5.5%	14.1µM*	?	?	-63.4*	-26.7%
Cc1ccc(CSCCNS(=O)(=O)c2ccc([N+](=O)[O-])cc2)cc1	-6.7%	?	?	?	7.8	/
Cc1ccc(-c2nc3c(=O)n(C)c(=O)nc-3n(C)n2)cc1	5.8%[57 µM]	/	10.0%[57.1 µM]	/	/	/
COC(=O)c1c(NC(=O)C2CC=CCC2C(=O)O)sc2c1CCCCC2 (stereo unspecified)	?	/	-32.4%	?	-3.7	/
Cc1cccc(-n2c(O)c(/C=C3/C(c4ccccc4)=Nc4ccccc43)c(=O)[nH]c2=O)c1	-10.4%	?	?	39.8µM*	-13.7	/
CCC1(CC)C(=O)N(Cc2ccccc2)C(=O)N(Cc2ccccc2)C1=O	83.2%	22.6%	60.4%	37.3%	/	/
COC(=O)c1ccc(CN2CCN(Cc3ccccc3)CC2)cc1	4.0%	-5.8%[59 µM]	79.4µM*	-10.0%	/	9.0%
CN(C)C(=O)Oc1ccc(C(=O)c2ccccc2)cc1	24.7%	16.2%[59 µM]	-4.2%	3.8%	/	-0.5%

Compound activity deposited in PubChem BioAssay by National Center for Advancing Translational Sciences (NCATS).
